697 NFkB inh = lowers PMA/ionomycin-induced NF-kB signal in 697 B cells; 697 B-cell NF-kB luciferase reporter, 16 h; inhibition, % at 4 µM; 330,000 compounds, 0.33% hits; AID 435022; in the data active means inhibition above about 35%
COUP-TFII inh = inhibitors of human COUP-TFII (NR2F2); P24468; HEK293T NGFI-A luciferase reporter, luminescence; inhibition, % at 8.6 µM; 370,000 compounds, 0.7% hits; AID 686940;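 active means inhibition above a per-plate cutoff, mean inhibition of test wells between control levels plus 3 SD, cut at about 38% in these data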;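 further: cells cotransfected with COUP-TFII expression vector driving the NGFI-A reporter; 0% = median of COUP-TF2 test wells and 100% = reporter-only cells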
Target sequence (P24468 whole entry, looked up): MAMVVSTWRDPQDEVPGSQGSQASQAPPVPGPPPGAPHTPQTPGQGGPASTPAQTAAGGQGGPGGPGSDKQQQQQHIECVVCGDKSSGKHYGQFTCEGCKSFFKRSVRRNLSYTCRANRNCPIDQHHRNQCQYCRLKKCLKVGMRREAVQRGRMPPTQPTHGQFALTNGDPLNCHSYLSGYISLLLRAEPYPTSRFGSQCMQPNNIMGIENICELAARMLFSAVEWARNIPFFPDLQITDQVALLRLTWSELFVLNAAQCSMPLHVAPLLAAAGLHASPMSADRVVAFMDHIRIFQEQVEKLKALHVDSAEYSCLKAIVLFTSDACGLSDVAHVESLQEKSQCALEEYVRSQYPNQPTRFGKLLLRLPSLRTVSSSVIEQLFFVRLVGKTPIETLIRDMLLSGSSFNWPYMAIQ
GalR3 antagonist = human GalR3 antagonism | O60755 | HEK293 GalR3-CNG cAMP membrane potential fluorescence; galR3 body fused to GalR1 C-terminus | inhibition, % at 3 µM | 360,000 compounds, 0.44% hits;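 active means inhibition above the screen-wide average plus 3 SD, cut at about 13% in these data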;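 further: forskolin and galanin both at EC90 stimulate the cells; cAMP rise reported by CNG channel membrane potential dye signal; 0% = forskolin plus galanin with DMSO and 100% = forskolin alone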
Target sequence (O60755 1-299 limits assumed): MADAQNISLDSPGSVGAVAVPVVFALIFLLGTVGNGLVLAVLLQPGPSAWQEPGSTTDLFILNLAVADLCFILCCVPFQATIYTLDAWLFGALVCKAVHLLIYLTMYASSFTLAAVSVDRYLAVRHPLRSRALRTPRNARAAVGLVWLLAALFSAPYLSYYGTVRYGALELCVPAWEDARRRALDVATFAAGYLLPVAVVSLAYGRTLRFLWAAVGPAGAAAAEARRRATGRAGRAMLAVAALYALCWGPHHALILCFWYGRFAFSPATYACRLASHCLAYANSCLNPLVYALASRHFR
Jurkat NFkB inh = lowers PMA/ionomycin-induced NF-kB signal in Jurkat cells; PMA/ionomycin-induced NF-kB luciferase reporter, luminescence; inhibition, % at 4 µM; 330,000 compounds, 0.53% hits; AID 435003; in the data active means inhibition above about 50%
Gli-Sufu block = Gli-Sufu pathway antagonism; 340,000 compounds, 0.74% hits; inhibition, % at 5 µM; Sufu-KO-LIGHT fibroblasts, Gli luciferase reporter luminescence;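 active means inhibition above about 55%, limit read from the data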;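 further: 0% = DMSO-treated cells and 100% = wells with medium but no cells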
Gli-Sufu confirm = confirmation of Gli-SUFU pathway antagonists | 2,500 compounds, 40% hits | Sufu-KO-LIGHT cells, Gli luciferase reporter, luminescence | shares compounds with Gli-Sufu block | AID 602428 | inhibition, % at 5 µM;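 active means mean inhibition at 5 µM reaching about 45%, limit read from the data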;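 further: plate controls were DMSO-treated cells for no effect and wells lacking cells for full effect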
Gli cytotox = counter-screen for Gli-SUFU antagonists: cytotoxicity. Sufu-KO-LIGHT cells cytotoxicity, ATP luminescence. cytotoxicity, % at 5 µM. 2,500 compounds, 32% hits. shares compounds with Gli-Sufu block. AID 651994;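 active means mean cytotoxicity at 5 µM above about 25%, limit read from the data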;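 further: cells exposed to compound overnight for roughly 16 to 18 hours; plate controls were DMSO wells with cells for no effect and medium without cells for full effect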
Wnt3a cs = inhibits Wnt3a reporter, counter-screen for Gli-SUFU antagonists; shares compounds with Gli-Sufu block; 2,500 compounds, 20% hits; AID 651995; Wnt-LIGHT cells, Wnt3a-driven luciferase reporter, luminescence; inhibition, % at 6.25 µM;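 active means mean inhibition above about 25%, limit read from the data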
An asterisk follows results filed as active; . = not tested or not shown. Shown are actives, neighbours in structure and some others; about 2% of the full set was active somewhere.

SMILES	697 NFkB inh	COUP-TFII inh	GalR3 antagonist	Jurkat NFkB inh	Gli-Sufu block	Gli-Sufu confirm	Gli cytotox	Wnt3a cs
CC(N=C1NS(=O)(=O)c2ccccc21)C(=O)OCC(=O)N(C)C1CCS(=O)(=O)C1 (stereo not given)	-1.8	2.0	-4.7	4.9	85.9*	14.5	-4.9	14.2
CCn1cc(CCC(=O)Nc2ccc(Oc3cccnc3)cc2)c2ccccc21	.	-8.8	-6.4	.	.	.	.	.
COC(=O)[C@]12C[C@H](CC(=O)NCc3cccc(C(F)(F)F)c3)C(=O)N(CCc3ccc(OC)c(OC)c3)C1=C[C@H](C1CCCC1)O[C@@H]2C	.	-6.9	.	.	.	.	.	.
CC[C@]12c3[nH]c4cc(CCC(=O)N(C)C)ccc4c3CCN1C(=O)[C@@H](CC(=O)NC/C=C(\C)CCC=C(C)C)C[C@@H]2C(=O)N1CCN(C(=O)c2ccco2)CC1	24.4	.	.	.	78.8*	77.1*	30.0*	30.6*
CC(=O)C1(C(=O)NCc2ccccc2)CC(c2ccccn2)=NO1 (stereo not given)	.	-12.5	.	.	.	.	.	.
O=c1nc(N/N=C/c2ccccn2)cn[nH]1	-49.8	-61.4	-4.6	7.5	67.3*	70.7*	32.6*	77.7*
COc1ccc(CN(CCC(c2ccccc2)c2ccc(OC(C)C)cc2)C(=O)CCl)cc1OC (stereo not given)	-8.7	4.5	-9.2	-4.2	9.5	.	.	.
COCC(=O)N(C[C@H]1[C@H](c2ccccc2)[C@@H](CO)N1C(=O)NC(C)C)C(C)C	.	-11.4	.	.	.	.	.	.
O=C(CCc1nc(-c2ccccc2F)no1)NCCc1cccc(F)c1	.	-5.8	.	.	.	.	.	.
Cc1ccc(NC(=O)/C=C/c2ccc([N+](=O)[O-])s2)c(C)c1	.	-6.8	-5.3	.	72.3*	36.9	4.7	89.7*
CC1=CC(C)(C)Nc2ccc(C)cc21	-28.1	25.8	-8.6	-11.9	-19.9	.	.	.
O=[N+]([O-])c1ccc(N2CCN(Cc3cccc([N+](=O)[O-])c3)CC2)cc1	-7.0	18.4	-11.2	41.9	34.2	.	.	.
Cc1cc(C)c(/C=N/NC(=O)c2nnn(-c3nonc3N)c2COc2ccc(F)cc2)c(C)c1	-4.1	-4.8	-5.7	-6.8	54.8	16.3	16.3	-7.9
S=c1[nH]nc(-c2n[nH]c3c2CCC3)n1N=Cc1ccc(OCc2ccccc2)cc1	.	-36.2	.	.	.	.	.	.
CC(C)N1CCC(N2CCN(CCCc3ccccc3)CC2CCO)CC1 (stereo not given)	15.8	-1.7	0.3	-12.8	60.2*	13.3	27.4*	-6.1
O=[N+]([O-])c1cc(/C=N/N/C(=N/c2ccccn2)c2ccccn2)ccc1O	-51.9	-20.1	0.3	-28.1	79.2*	24.3	26.7*	-36.9
O=C(Nc1cc(Sc2nc3ccccc3s2)cc([N+](=O)[O-])c1)c1ccccc1	2.9	5.0	-0.2	11.6	5.5	.	.	.
COc1ccc(-c2c[n+](CC(=O)c3ccccc3)c3n2CCCCC3)cc1	-40.2	8.4	-6.0	0.9	50.0	55.3*	24.8	-12.5
CN1/C(=C\C(=O)COC(=O)c2ccc(O)cc2)C(C)(C)c2ccccc21	-17.7	20.4	-4.5	-5.9	10.4	.	.	.
CCc1ccc(-n2cc(-c3ccc(F)cc3)[n+]3c2SCCC3)cc1	24.2	35.1	-0.7	38.7	85.5*	89.6*	44.8*	32.9*
CCn1c(C(=O)N2CCc3ccccc3C2)cc2oc3ccccc3c21	8.0	2.4	-5.5	-10.5	6.3	.	.	.
CCN(CC)C(=O)CC[C@H]1CC[C@]2(CCCN(C(=O)C3CCCC3)C2)O1	.	-15.2	.	.	.	.	.	.
CCNC(=O)C(=O)Nc1ccc([N+](=O)[O-])cc1	13.5	-0.7	-4.5	2.0	-1.4	.	.	.
COc1ccc(C2=Nn3c(nnc3C3CCCCC3)SC2)cc1	.	1.7	.	.	.	.	.	.
COc1ccc(-n2cc(-c3ccccc3)[n+]3c2CCCCC3)cc1	-12.3	34.8	0.1	32.4	85.2*	87.2*	28.2*	37.1*
SMILES	697 NFkB inh	COUP-TFII inh	GalR3 antagonist	Jurkat NFkB inh	Gli-Sufu block	Gli-Sufu confirm	Gli cytotox	Wnt3a cs
CNC(=S)N/N=C(\C)c1ccc(N2CCOCC2)cc1	.	-5.8	-2.4	.	67.5*	-18.1	6.5	-67.9
Cc1ccccc1COC(=O)c1cc([N+](=O)[O-])ccc1N1CCOCC1	0.7	-14.8	1.7	34.9	-16.4	.	.	.
COC(=O)c1cc(-c2ccc(C(C)=O)cc2)c(=O)n2c1CCC2	.	0.8	.	.	.	.	.	.
CC1Sc2n(c3ccccc3[n+]2C)N=C1c1ccccc1 (stereo not given)	-50.8	30.5	-1.7	24.2	59.4*	74.9*	27.0*	12.1
COc1cc(CNC(=O)c2ccccc2NC(=O)C2=C(C)OCCS2)cc(OC)c1OC	11.9	8.7	3.1	7.8	90.9*	17.2	0.0	-18.7
COC(=O)C1CCCN(C(=O)C2CCN(S(=O)(=O)c3ccccc3[N+](=O)[O-])CC2)C1 (stereo not given)	.	-3.7	.	.	.	.	.	.
Cc1ccccc1NC(=O)NCCCCc1ccccc1	18.7	-14.1	-3.3	13.2	96.0*	6.1	22.9	-74.3
COC(=O)[C@]12C[C@H](CC(=O)N3CCC(c4ccccc4)CC3)C(=O)N(Cc3cccc4ccccc34)C1=C[C@H](C(C)(C)C)O[C@@H]2C	.	12.7	.	.	.	.	.	.
CCCOc1ccccc1N/C(=N/c1nc(C)cc(C)n1)NC(=O)COc1ccc(OC)cc1	10.1	-6.5	0.2	6.2	66.6*	47.9*	23.9	-15.2
COCCCN=C1NN=C(c2cc(C)n(Cc3ccco3)c2C)CS1	-129.7	-34.4	1.3	13.4	-28.0	.	.	.
CCN(CC)CCNC(=O)c1ccc(NC(=O)c2cccc(S(=O)(=O)N3CCCCCC3)c2)cc1	.	-15.9	-6.4	.	51.4	14.3	19.3	-21.6
CCN(CC)C(=O)CC[C@@H]1CC[C@]2(CCCN(Cc3ccccc3)C2)O1	.	-22.4	.	.	.	.	.	.
COc1ccc(CCN(C)C(=O)COc2ccc(C(=O)c3ccccc3)cc2)cc1OC	11.7	4.5	-3.8	17.2	-6.2	.	.	.
N#Cc1ccc(OCC(=O)Nc2ccccc2NS(=O)(=O)c2cccs2)cc1	-4.5	-0.5	1.7	-11.0	52.7	16.5	5.9	-43.8
COCCN(Cc1cn(C)nc1-c1ccc(Oc2ccccc2)cc1)C(C)C	-20.2	13.5	-5.3	11.4	56.7*	17.2	14.8	-60.8
Cn1c(SCCCC(=O)c2ccc(F)cc2)nnc1-c1ccncc1	8.5	16.5	-2.9	-0.6	19.6	.	.	.
COc1ccc(N2CCN(C(=O)c3cc4c(-c5cccc(OC)c5)nn(C)c4s3)CC2)cc1	14.6	14.8	-3.7	15.0	2.0	.	.	.
COC(=O)[C@@]12CCCCC3=C1N(CCC3)C(=O)[C@H]2CC(=O)N1CCCC1	.	10.0	.	.	.	.	.	.
O=C(CSc1nc2ccccc2nc1N1CCCC1)N1CCN(C(c2ccccc2)c2ccccc2)CC1	.	0.8	.	.	.	.	.	.
Cc1ccc(-n2c(SCC(=O)c3ccccc3Br)nnc2-c2ccncc2)cc1	.	-1.8	.	.	.	.	.	.

High-throughput results deposited in PubChem BioAssay by several laboratories.
